# Results taken from PubChem BioAssay AID686979 (National Center for Advancing Translational Sciences (NCATS), 2013).
# Where “and” joins values, the source holds several entries; their conditions need not be identical. Identical values can stand only once. Hit rate of the full screen: of about 420,000 compounds, about 50,000 (12%) were called active. Another 26% or so got no clear call; they are omitted. The list comes from a sample in which actives are over-represented; it also holds similar structures and randomly drawn compounds. A number with no mark means an inactive call. The call rests on the fitted dose curve; in most records, active means well fitted inhibition curve with a large enough effect; inconclusive means small, poorly fitted or top-dose-only effect; inactive means flat fitted curve, though single readings scatter.
# Experiment: qHTS for Inhibitors of human tyrosyl-DNA phosphodiesterase 1 (TDP1): qHTS in cells in presence of CPT; further: nearly all actives have a fitted effect of over 55% in size
# Settings: chicken DT40 Tdp1-/-;hTDP1 cells + 20 nM CPT, ATP luminescence, 48 h; series mostly up to 46.2 µM; activity change, negative = growth inhibition: at the top concentration
# Outline: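 Cell growth measured by CellTiter-Glo luminescence after a minimum 48 h, 37 C compound exposure with 20 nM CPT in Tdp1-knockout DT40 cells stably expressing hTDP1, seeded 400/well; qHTS titration format.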
# On the % scale 0 is the no-effect control and ±100 the full control effect; potency means the concentration at half of the fitted maximal effect.
SMILES,"activity change, negative = growth inhibition",Potency
C=C(C)Cn1c(N2CCCC2)nc2c1c(=O)[nH]c(=O)n2C,0.866%,
CCCCN(C(=O)c1ccc(C)o1)c1c(N)n(CCCC)c(=O)[nH]c1=O,7.98%,
COc1cccc(OC)c1C(=O)Nc1ccc2c(c1)n(C)c(=O)n2C,15.1%,
O=c1cc(O)c(-c2cccc(C(F)(F)F)c2)c(Cl)[nH]1,-0.16%,
CCc1ccc(-c2nn(-c3ccccc3C)cc2C(=O)N2CCN(C3CCS(=O)(=O)C3)CC2)cc1 (stereo unspecified),-7.22%,
COc1ccc(C)cc1N(CC(=O)N1CCCC1)S(=O)(=O)c1ccccc1,10%,
Cn1c(N)c(C(=O)COC(=O)c2ccc3ccccc3c2)c(=O)n(C)c1=O,-7.02%,
C=CCn1c(SCC(=O)c2c(N)n(C)c(=O)n(C)c2=O)nc2sc(CC)cc2c1=O,-8.2%,
CCCNC(=O)CCc1c(C)nc2c(c(C)nn2-c2ccccc2)c1C,-9.57%,
COc1ccccc1CNC(=O)C1Cc2ccccc2C(=O)O1 (stereo unspecified),-13%,
COc1cc(C=NC2CCCCC2)ccc1O,4.14%,
COc1ccc(CCNC(=O)CN2CCC(n3nnc4cc(F)ccc43)CC2)cc1OC,1.72%,
CCOc1ccccc1NC(=O)CCc1nnc2ccc(NCc3ccco3)nn12,-5.44%,
COc1ccc(S(=O)(=O)N2CCSCC2)cc1,-2.73%,
O=C(Nc1cccc([N+](=O)[O-])c1)Nc1ccc(Cl)cn1,4.19%,
COc1ccc(C2c3c(C)nn(-c4ccccc4)c3NC(=O)N2c2ccccc2)cc1 (stereo unspecified),-0.19%,
COc1ccc2c(CN3CCN(S(=O)(=O)c4cccs4)CC3)cc(=O)oc2c1,-24.3%,
Cc1ccc2nc(COc3ccccc3NC(=O)Nc3ccc(F)c(Cl)c3)cc(=O)n2c1,,11.6 µM (active)
COc1ccccc1C(=O)Nc1cccc(C(=O)N2CCOCC2)c1,9.81%,
NC(=O)c1oc2ccccc2c1NC(=O)CS(=O)(=O)c1ccccc1,-14.5%,
CC1CCCCC12NC(=O)N(CC(=O)N1CCN(c3ccccc3)CC1)C2=O (stereo unspecified),-14.3%,
N[C@H]1CN(c2c(F)cc3c(=O)c(C(=O)O)cn(C4C[C@H]4F)c3c2Cl)CC12CC2 (stereo partly specified),-5.28%,
Cc1cccc2cc(CN(C(=O)c3cccs3)c3ccccc3)c(=O)[nH]c12,-19.4%,
COc1ccc(CCNC(=O)C(=O)NCc2ccccc2C)cc1OC,10.3%,
Cc1cccc(N2CCN(C(=O)c3ccc4c(c3)CCN4S(=O)(=O)c3ccccc3)CC2)c1C,,5.8 µM (active)
CCc1nc2c(OCCOc3ccccc3)cccn2c1N(C)C(=O)c1cccs1,,25.9 µM (active)

SMILES,"activity change, negative = growth inhibition",Potency
Cc1cc2oc(=O)cc(CN(C)Cc3ccccc3)c2cc1Cl,-8.96%,
COc1ccc(/C=C2\CCc3ccccc3C2=O)c(OC)c1OC,,23.1 µM (active)
CCN(CCCNC(=O)CCn1c(=O)[nH]c2ccsc2c1=O)c1ccccc1,6.83%,
COC(=O)c1c(OCc2ccc(F)cc2)cc(=O)n2c1CCN(Cc1ccc3cccnc3c1)CC2,8.77% [at 9.04 µM],
CN(C)C(=O)c1ccc(NC(=O)COC(=O)c2cc3c(s2)CCCCC3)cc1,-13.4%,
NS(=O)(=O)c1ccc(CNC(=S)NC(=O)c2ccco2)cc1,-11.2%,
COc1ccccc1NC(=O)CSc1nnc(Cc2cccn2C)n1-c1ccc(F)cc1,-7.4%,
COc1cccc(NC(=O)C2CCCN(c3ncnc4c3nc3n4CCCCC3)C2)c1 (stereo unspecified),,20.6 µM (active)
Nc1[nH][nH]c(=O)c1N=Nc1ccc2c(c1)OCO2,-26.6%,
CS(=O)(=O)c1ccc2nc(NC(=O)CN3CCCCCC3)sc2c1,-8.7%,
COC(=O)c1ccccc1NC(=O)c1ccc(COc2ccccc2Cl)o1,-21.6%,
COC(=O)c1sccc1-n1cccc1C(=O)C(=O)N1CCCCC1,-5.51%,
CC1COc2ccccc2N1C(=O)c1ccc(F)cc1 (stereo unspecified),-11.6%,
Cc1cc(C)n(-c2nc(O)cc(=O)[nH]2)n1,8.2%,
COc1ccccc1Cc1c(-c2ccc(Cl)cc2)nc2c3ccccc3ccn12,,25.9 µM (active)
Cc1cc(C)c2c(NC(=O)C3CC3)nn(C)c2n1,-6.29%,
Cc1ccc(NC(=O)C2CCCN2S(=O)(=O)c2cccc3cccnc23)c(C)c1 (stereo unspecified),,23.1 µM (active) and 16.4 µM (active)
Cc1ccc(NC(=O)Cn2nnc(C(=O)NCc3ccco3)c2N)c(C)c1,-3.92%,
C=CCCC(=O)N1C[C@H]2CON(C)[C@H]2C[C@H]1c1cccc(Nc2ccccc2)c1,-9.96%,
CN1CCN(S(=O)(=O)c2cccc(C(=O)Nc3sccc3C#N)c2)CC1,-11.2%,
Clc1cc(-c2ccc(/C=N/n3cnnc3)o2)ccc1Br,36%,
O=C(CN1C2=NCCN2c2ccccc21)c1cccs1,-13.6%,
O=C(/C=C/c1ccccc1[N+](=O)[O-])OC1CCCCC1=O (stereo unspecified),-14.9%,
COc1cc(/C=N/NC(=S)Nc2cccnc2)cc(OC)c1O,0.37%,
COc1ccccc1S(=O)(=O)c1c(C)cc(C)[nH]c1=O,0.0555%,
